Measured values as given in PubChem BioAssay (NCATS).
Inconclusive results are not listed. A number with no mark means an inactive call. The source made the active and inactive calls. Calls come from the whole dose curve; as a rule, active = well fitted inhibition curve with a large enough effect; inconclusive = small, poorly fitted or top-dose-only effect; inactive = flat fitted curve, though single readings scatter. Where a SMILES comes first, the peptide text is derived from it. The star is where a group is joined. PhAc = O=C(Cc1ccccc1)*

experiment: P-glycoprotein substrates identified in KB-8-5-11 adenocarcinoma cell line, qHTS therapeutic library screen (AID 1346987); conditions: KB-8-5-11 (P-gp overexpressing) viability, CellTiter-Glo, 72 h; series mostly up to 44.5 µM; activity change, negative = cytotoxicity: at the top concentration; note: nearly all actives have a fitted effect of over 65% in size
In short: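 KB-8-5-11, a colchicine-selected P-gp-overexpressing KB-3-1 subline, was grown without colchicine for the assay. Cells were seeded at 500 cells/well, dosed in concentration-response and incubated 72 h at 37 degree C, 5% CO2. Viability was read by CellTiter-Glo luminescence.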
% is set by controls: 0 for no effect and ±100 for the full control effect.

| Structure (SMILES) | activity change, negative = cytotoxicity | outcome |
| --- | --- | --- |
| CNc1nc(Nc2cn(C(C)(C)C#N)nc2C)ncc1C(F)(F)F | -9.4% |  |
| COc1c2c(c(C)c3c1C(=O)OC3)OC1(C)CC(O)C34OC(O)(CCC3(C)C1C2)OC4(C)C (stereo not drawn) |  | inactive [at 17.3 µM] |
| C=CC(C)(O)CC/C=C(\C)C1CC=C(C)C(=O)O1 (stereo not drawn) | 5.5% |  |
| CC1=C2C3OC(=O)C(C)C3(O)CCC2(C)CCC1 (stereo not drawn) | 7.82% |  |
| CC(C)(Oc1ccc(-c2nc3cc(Cl)ccc3s2)cc1)C(=O)O | -6.26% |  |
| O=C(O)Cc1cn([C@@H]2OC[C@@H](O[C@@H]3O[C@H](CO)[C@@H](O)[C@H](O)[C@H]3O)[C@H](O)[C@H]2O[C@@H]2O[C@H](CO)[C@@H](O)[C@H](O)[C@H]2O)c2ccccc12 |  | inactive [at 17.3 µM] |
| COc1ccc2c(c1)C=C1Cn3c-2c(C2CCCCC2)c2ccc(cc23)C(=O)NS(=O)(=O)N(C)CCOCCN(C)C1=O | -6.99% |  |
| CC(=O)OC1(C)CC(O)C2(O)C=COC(OC3OC(CO)C(O)C(O)C3O)C12 (stereo not drawn) |  | inactive [at 17.3 µM] |
| CCOC(=O)CNC(=O)[C@@H]1CCCN1C(=O)Cc1ccccc1 (PhAc-Pro-Gly-OEt) | -7.85% |  |
| COc1ccccc1CN[C@H]1CCCN[C@H]1c1ccccc1 | -9.07% |  |
| CC1=CCC[C@@H]2[C@@](C)(CCc3ccoc3)[C@H](C(=O)O)CC[C@@]12C | 1.12% |  |
| O=C(OCc1ccccc1O[C@@H]1O[C@H](CO)[C@@H](O)[C@H](O)[C@H]1O)C1(O)C=CCCC1O (stereo partly drawn) | 8.75% [at 17.3 µM] |  |
| C/C=C1\[C@H](O[C@@H]2O[C@H](CO)[C@@H](O)[C@H](O)[C@H]2O)OC=C(C(=O)OCCc2ccc(O)cc2)[C@H]1CC(=O)OCCc1ccc(O)cc1 | -6.12% [at 17.3 µM] |  |
